Results from the supplement of paper PMC10849652.
Of roughly 8,800 targets only a part is listed; those with a hit were picked by preference. About 0.5% of all pairs of compound and target were hits.

Key:
Test in all cases: log2 fold change, soluble protein after heating vs DMSO (PISA); higher = thermal stabilisation; K562 lysate, 10 uM; active = over 0.2 and 3.5 SD of the protein, either way, in both replicates (recomputed)
[1] = compound: CCCS(=O)(=O)Nc1ccc(F)c(C(=O)c2c[nH]c3ncc(-c4ccc(Cl)cc4)cc23)c1F [vemurafenib]
Procedure, shortened: (§1)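 Pellets of K562 cells were dounce-homogenised in PBS pH 7.4 with 1 mM MgCl2, and the crude extract was held at 1 mg/mL protein for a 30 min treatment with 10 μM compound. Aliquots were heated for 3 min over 48°C-58°C and pooled before NP-40 was added to 0.5% at 4°C. The supernatant from 21,000xg for 90 min was quantified by TMTpro 16plex LC-MS/MS with channel sums equalised. Values are reported from duplicates as log-two fold change in thermal stability relative to solvent controls.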

[2] = compound: CCCS(=O)(=O)Nc1ccc(F)c(C(=O)c2c[nH]c3ncc(Cl)cc23)c1F
Procedure, shortened: as §1

[3] = compound: CCN(CCCOc1ccc2c(Nc3cc(CC(=O)Nc4cccc(F)c4)[nH]n3)ncnc2c1)CCOP(=O)(O)O [barasertib]
Procedure, shortened: as §1

[4] = compound: CC[C@@H]1C(=O)N(C)c2cnc(Nc3ccc(C(=O)NC4CCN(C)CC4)cc3OC)nc2N1C1CCCC1
Procedure, shortened: as §1

[5] = compound: CC[C@@H]1C(=O)N(C)c2cnc(Nc3ccc(C(=O)N[C@H]4CC[C@H](N5CCN(CC6CC6)CC5)CC4)cc3OC)nc2N1C(C)C [volasertib]
Procedure, shortened: as §1

[6] = compound: CCn1c(C(=O)N(C2CC2)C2CC2)cc2c3c(ncn3C)c(Nc3cc(C)n(C)n3)nc21
Procedure, shortened: as §1

[7] = compound: CCn1cc(-c2ccnc3[nH]c(-c4cccc(CN(C)C)c4)cc23)c(-c2ccc(NC(=O)N(C)C)cc2)n1
Procedure, shortened: as §1

[8] = compound: CN1CCC(CNc2ccc3ncc(-c4cccc(OC(F)(F)F)c4)n3n2)CC1
Procedure, shortened: as §1

[9] = compound: CN1CCN(CCOc2cc(OC3CCOCC3)c3c(Nc4c(Cl)ccc5c4OCO5)ncnc3c2)CC1 [saracatinib]
Procedure, shortened: as §1

[10] = compound: CN1CCN(c2nc(C3=C(c4c[nH]c5ccccc45)C(=O)NC3=O)c3ccccc3n2)CC1 [sotrastaurin]
Procedure, shortened: as §1

[11] = compound: CN1CC[C@H](c2c(O)cc(O)c3c(=O)cc(-c4ccccc4Cl)oc23)[C@H](O)C1 [alvocidib]
Procedure, shortened: as §1

[12] = compound: CN1CCc2c(c3ccccc3n2Cc2ccc(C(=O)NO)cc2)C1 [Tubastatin A]
Procedure, shortened: as §1

[13] = compound: CNC(=O)C1=CC=CC=C1NC2=NC(=NC=C2Cl)NC3=C(C=C(C=C3)N4CCOCC4)OC
Procedure, shortened: as §1

[14] = compound: CNC(=O)c1ccc(Nc2ncc(C(F)(F)F)c(NCc3nccnc3N(C)S(C)(=O)=O)n2)cc1 [defactinib]
Procedure, shortened: as §1

[15] = compound: CNc1nc(-c2ccc3c(N)n[nH]c3c2)cc(N2C[C@@H](C(=O)NC3CCCCC3)CC[C@H]2C)n1
Procedure, shortened: as §1

[16] = compound: COC(=O)N[C@@H](C)CNc1nccc(-c2cn(C(C)C)nc2-c2cc(Cl)cc(NS(C)(=O)=O)c2F)n1 [encorafenib]
Procedure, shortened: as §1

[17] = compound: COC(=O)[C@H](CCSC)NC(=O)C1=C(C=C(C=C1)NC[C@H](CS)N)C2=CC=CC=C2
Procedure, shortened: as §1

[18] = compound: COc1cc(Nc2ncc3c(n2)-c2ccc(Cl)cc2C(c2c(F)cccc2OC)=NC3)ccc1C(=O)O [alisertib]
Procedure, shortened: as §1

[19] = compound: COc1cc2nc(-c3cc(F)ccc3O)nc(N[C@@H]3CNC[C@H]3C(C)(C)O)c2cc1OC
Procedure, shortened: as §1

[20] = compound: COc1cc2ncnc(Nc3ccc(F)c(Cl)c3)c2cc1OCCCN1CCOCC1 [gefitinib]
Procedure, shortened: as §1

Measured: log2 fold change

MAP2K4 isoform 2 (UniProt P45985)
Sequence of UniProt P45985 (P45985 whole entry, looked up): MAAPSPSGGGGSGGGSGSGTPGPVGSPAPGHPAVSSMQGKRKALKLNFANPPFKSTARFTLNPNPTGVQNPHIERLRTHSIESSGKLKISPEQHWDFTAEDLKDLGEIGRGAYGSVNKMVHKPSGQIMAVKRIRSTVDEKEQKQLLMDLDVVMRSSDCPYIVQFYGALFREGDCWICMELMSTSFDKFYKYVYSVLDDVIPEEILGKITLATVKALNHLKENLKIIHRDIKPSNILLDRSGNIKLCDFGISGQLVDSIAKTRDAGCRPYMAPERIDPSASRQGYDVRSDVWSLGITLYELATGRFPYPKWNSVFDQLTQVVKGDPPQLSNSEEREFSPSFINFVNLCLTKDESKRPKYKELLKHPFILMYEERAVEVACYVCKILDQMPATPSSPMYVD
active: [1] 0.601 | [7] 0.936
inactive: [2] 0.243 | [3] 0.09 | [4] -0.127 | [5] -0.01 | [6] 0.04 | [8] -0.063 | [9] -0.063 | [10] 0.002 | [11] 0.137 | [12] -0.08 | [13] 0.081 | [14] 0.013 | [15] 0.061 | [16] 0.122 | [17] 0.087 | [18] -0.069 | [19] -0.022 | [20] -0.032

KRAS (UniProt P01116)
Sequence of UniProt P01116 (P01116 whole entry, looked up): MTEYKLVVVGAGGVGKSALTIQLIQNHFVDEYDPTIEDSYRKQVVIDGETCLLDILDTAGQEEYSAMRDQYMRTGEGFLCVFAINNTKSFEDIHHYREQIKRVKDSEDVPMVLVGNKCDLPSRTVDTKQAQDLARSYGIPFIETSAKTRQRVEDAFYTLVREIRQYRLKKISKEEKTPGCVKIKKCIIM
active: [7] -0.278
inactive: [1] 0.061 | [2] 0.019 | [4] 0.019 | [5] 0.063 | [6] -0.053 | [8] 0.06 | [9] 0.066 | [10] 0.012 | [11] -0.071 | [12] 0.059 | [13] -0.048 | [14] -0.01 | [15] -0.005 | [16] 0.01 | [17] 0.043 | [18] -0.016 | [19] -0.042 | [20] 0.139

KLC4 isoform 3 (UniProt Q9NSK0)
Sequence of UniProt Q9NSK0 (Q9NSK0 whole entry, looked up): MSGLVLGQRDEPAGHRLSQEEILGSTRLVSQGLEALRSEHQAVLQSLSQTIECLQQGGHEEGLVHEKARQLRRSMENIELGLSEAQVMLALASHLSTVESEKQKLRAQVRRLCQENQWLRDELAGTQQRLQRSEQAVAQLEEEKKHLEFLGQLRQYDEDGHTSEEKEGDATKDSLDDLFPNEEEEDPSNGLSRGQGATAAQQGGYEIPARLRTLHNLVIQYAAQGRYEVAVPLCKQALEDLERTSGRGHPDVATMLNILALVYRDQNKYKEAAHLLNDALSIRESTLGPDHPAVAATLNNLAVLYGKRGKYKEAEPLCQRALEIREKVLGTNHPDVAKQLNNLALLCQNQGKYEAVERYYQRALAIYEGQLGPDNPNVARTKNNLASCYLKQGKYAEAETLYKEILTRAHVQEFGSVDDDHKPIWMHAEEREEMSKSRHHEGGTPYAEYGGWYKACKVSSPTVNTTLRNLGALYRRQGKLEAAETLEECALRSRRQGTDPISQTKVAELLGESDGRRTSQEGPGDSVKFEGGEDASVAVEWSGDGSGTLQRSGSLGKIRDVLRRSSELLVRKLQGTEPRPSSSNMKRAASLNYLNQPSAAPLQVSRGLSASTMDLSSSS
inactive: [1] -0.038 | [2] 0.02 | [3] -0.008 | [4] 0.038 | [5] -0.029 | [6] 0.052 | [7] 0.011 | [8] -0.018 | [9] -0.012 | [10] 0.003 | [11] -0.01 | [12] -0.091 | [13] -0.008 | [14] 0.014 | [15] -0.084 | [16] 0.014 | [17] 0.007 | [18] 0.014 | [19] 0.014 | [20] -0.028

MPDZ (UniProt O75970)
inactive: [1] 0.059 | [2] 0.03 | [4] 0 | [5] -0.026 | [6] -0.115 | [7] 0.129 | [8] -0.017 | [9] 0.088 | [10] 0.209 | [11] 0.028 | [12] 0.117 | [13] 0.236 | [14] 0.053 | [15] 0.099 | [16] -0.091 | [17] -0.032 | [18] -0.167 | [19] -0.114 | [20] 0.228

MAP4 isoform 5 (UniProt P27816)
inactive: [1] -0.019 | [2] -0.035 | [3] -0.038 | [4] 0.069 | [5] 0.044 | [6] -0.266 | [9] 0.041 | [10] -0.04 | [12] 0.077 | [13] 0.087 | [14] -0.086 | [15] 0.138 | [16] -0.051 | [17] -0.025 | [18] 0.047 | [19] -0.028 | [20] 0.039

MAP4K2 (UniProt Q12851)
inactive: [1] 0.198 | [2] -0.038 | [3] 0.009 | [4] -0.009 | [5] -0.035 | [6] -0.023 | [7] -0.317 | [8] 0.105 | [9] 0.005 | [10] 0.053 | [11] 0.111 | [12] -0.189 | [13] -0.02 | [14] 0.086 | [15] 0.055 | [16] -0.183 | [17] -0.234 | [19] 0.219

MAP11 (UniProt Q8WVR3)
Sequence of UniProt Q8WVR3 (Q8WVR3 whole entry, looked up): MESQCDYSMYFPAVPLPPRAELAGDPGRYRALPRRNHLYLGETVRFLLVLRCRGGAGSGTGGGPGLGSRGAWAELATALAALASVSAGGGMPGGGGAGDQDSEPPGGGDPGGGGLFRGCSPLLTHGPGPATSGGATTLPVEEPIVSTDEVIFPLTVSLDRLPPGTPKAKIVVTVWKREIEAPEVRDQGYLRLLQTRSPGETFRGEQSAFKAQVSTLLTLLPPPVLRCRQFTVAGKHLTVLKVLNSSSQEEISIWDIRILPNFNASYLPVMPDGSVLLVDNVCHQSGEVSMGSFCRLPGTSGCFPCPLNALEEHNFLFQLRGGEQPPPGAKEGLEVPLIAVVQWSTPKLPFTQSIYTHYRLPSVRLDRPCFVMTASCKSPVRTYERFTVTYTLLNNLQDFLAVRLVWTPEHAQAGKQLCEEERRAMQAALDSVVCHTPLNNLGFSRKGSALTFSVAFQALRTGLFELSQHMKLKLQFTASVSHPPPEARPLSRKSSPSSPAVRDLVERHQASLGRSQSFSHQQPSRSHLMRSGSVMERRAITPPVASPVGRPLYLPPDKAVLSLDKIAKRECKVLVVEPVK
inactive: [1] -0.032 | [2] 0.044 | [3] 0.07 | [4] 0.129 | [5] -0.079 | [6] 0.086 | [7] 0.049 | [8] 0.06 | [9] 0.033 | [10] -0.039 | [11] -0.117 | [12] -0.091 | [13] 0.021 | [14] 0.076 | [15] 0.004 | [16] -0.058 | [17] -0.084 | [18] -0.001 | [19] -0.025 | [20] -0.046

MMS22L (UniProt Q6ZRQ5)
Sequence of UniProt Q6ZRQ5 (Q6ZRQ5 whole entry, looked up): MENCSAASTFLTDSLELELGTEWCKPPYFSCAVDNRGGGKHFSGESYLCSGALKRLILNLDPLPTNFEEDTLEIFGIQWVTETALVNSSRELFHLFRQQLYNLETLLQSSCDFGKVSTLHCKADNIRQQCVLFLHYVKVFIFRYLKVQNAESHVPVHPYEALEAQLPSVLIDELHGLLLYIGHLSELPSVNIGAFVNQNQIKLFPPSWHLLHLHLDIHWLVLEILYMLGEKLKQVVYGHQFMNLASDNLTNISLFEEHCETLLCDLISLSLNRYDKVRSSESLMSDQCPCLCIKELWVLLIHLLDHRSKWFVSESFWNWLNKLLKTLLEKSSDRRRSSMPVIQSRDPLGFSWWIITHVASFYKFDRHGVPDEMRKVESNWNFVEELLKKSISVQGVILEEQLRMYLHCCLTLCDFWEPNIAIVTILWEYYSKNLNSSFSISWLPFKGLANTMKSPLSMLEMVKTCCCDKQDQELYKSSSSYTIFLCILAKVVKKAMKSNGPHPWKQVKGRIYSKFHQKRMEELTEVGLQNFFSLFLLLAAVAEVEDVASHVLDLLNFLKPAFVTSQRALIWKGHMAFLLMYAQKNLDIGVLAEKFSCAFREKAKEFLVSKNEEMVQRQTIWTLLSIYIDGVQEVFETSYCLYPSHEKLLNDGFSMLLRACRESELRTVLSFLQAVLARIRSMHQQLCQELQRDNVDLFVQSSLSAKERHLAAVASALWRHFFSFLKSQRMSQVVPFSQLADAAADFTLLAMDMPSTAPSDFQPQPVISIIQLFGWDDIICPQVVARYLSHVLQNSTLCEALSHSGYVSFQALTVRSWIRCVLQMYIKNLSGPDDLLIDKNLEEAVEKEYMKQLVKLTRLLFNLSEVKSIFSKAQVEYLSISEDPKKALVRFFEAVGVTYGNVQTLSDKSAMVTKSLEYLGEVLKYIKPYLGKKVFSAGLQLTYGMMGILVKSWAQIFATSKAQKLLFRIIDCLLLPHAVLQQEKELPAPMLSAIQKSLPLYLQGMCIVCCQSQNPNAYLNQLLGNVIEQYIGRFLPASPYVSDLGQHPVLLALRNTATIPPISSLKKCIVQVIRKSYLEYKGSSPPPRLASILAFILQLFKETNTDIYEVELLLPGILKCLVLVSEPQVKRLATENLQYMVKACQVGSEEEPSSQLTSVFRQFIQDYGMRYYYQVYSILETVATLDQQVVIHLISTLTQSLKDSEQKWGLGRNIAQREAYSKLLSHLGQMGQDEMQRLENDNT
inactive: [1] -0.044 | [2] 0.013 | [3] 0.083 | [4] -0.182 | [5] -0.119 | [7] 0.077 | [8] -0.083 | [9] 0.092 | [10] 0.012 | [11] 0.068 | [13] -0.011 | [14] 0.06 | [15] -0.03 | [16] -0.007 | [17] 0.017 | [18] -0.004 | [19] 0.055 | [20] 0.035

KRIT1 (UniProt O00522)
inactive: [1] -0.084 | [2] 0.051 | [3] -0.084 | [4] -0.009 | [5] 0.036 | [6] -0.052 | [9] -0.103 | [10] 0.049 | [12] -0.034 | [13] 0.089 | [14] 0.045 | [15] 0.102 | [16] 0.118 | [17] 0.123 | [18] 0.038 | [19] -0.055 | [20] 0.029

KIF3C (UniProt O14782)
inactive: [1] 0.565 | [2] -0.213 | [4] -0.296 | [5] 0.186 | [6] 0.018 | [7] -0.138 | [8] -0.037 | [9] 0.02 | [10] -0.022 | [11] 0.033 | [12] -0.018 | [13] -0.01 | [14] 0.157 | [15] 0.058 | [16] 0.101 | [17] 0.024 | [18] 0.247 | [19] 0.07 | [20] -0.029

LRRC7 (UniProt Q96NW7)
inactive: [1] 0.112 | [2] -0.024 | [3] 0.062 | [4] 0.056 | [5] 0.047 | [6] -0.008 | [7] -0.033 | [8] -0.043 | [9] -0.044 | [10] -0.012 | [11] 0.069 | [12] 0.079 | [14] 0.251 | [15] 0.058 | [16] -0.103 | [17] 0.026 | [19] -0.016

KLHL36 (UniProt Q8N4N3)
inactive: [1] 0.024 | [2] 0.106 | [3] -0.088 | [4] 0.077 | [5] -0.127 | [6] 0.1 | [7] -0.006 | [8] -0.048 | [9] -0.031 | [10] 0.099 | [11] 0.046 | [12] 0.04 | [13] -0.032 | [14] 0.039 | [15] 0.017 | [16] 0.031 | [17] -0.078 | [18] 0.032 | [19] -0.009 | [20] -0.074

MDM1 (UniProt Q8TC05)
Sequence of UniProt Q8TC05 (Q8TC05 whole entry, looked up): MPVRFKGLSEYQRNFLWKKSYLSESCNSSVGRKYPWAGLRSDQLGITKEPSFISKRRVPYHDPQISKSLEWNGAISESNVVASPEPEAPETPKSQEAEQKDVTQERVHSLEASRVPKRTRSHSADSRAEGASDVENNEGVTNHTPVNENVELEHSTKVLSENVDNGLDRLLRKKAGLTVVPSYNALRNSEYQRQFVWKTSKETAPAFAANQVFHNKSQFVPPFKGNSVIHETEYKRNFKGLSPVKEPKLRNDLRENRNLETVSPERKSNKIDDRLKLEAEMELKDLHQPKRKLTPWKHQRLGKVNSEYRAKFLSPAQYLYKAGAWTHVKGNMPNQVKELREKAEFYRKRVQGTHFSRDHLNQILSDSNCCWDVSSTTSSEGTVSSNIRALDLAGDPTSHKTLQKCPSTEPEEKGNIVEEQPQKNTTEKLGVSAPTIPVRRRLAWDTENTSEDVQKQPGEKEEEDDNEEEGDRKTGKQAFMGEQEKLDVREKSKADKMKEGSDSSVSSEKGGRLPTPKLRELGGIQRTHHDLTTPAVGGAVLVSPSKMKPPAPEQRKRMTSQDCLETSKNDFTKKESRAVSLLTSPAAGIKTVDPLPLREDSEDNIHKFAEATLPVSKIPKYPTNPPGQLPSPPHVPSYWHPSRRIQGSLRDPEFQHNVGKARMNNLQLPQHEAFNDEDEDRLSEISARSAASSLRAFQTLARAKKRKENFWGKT
active: [7] -1.5 | [8] 0.512
inactive: [1] 0.024 | [2] 0.053 | [4] -0.05 | [5] 0.024 | [6] 0.075 | [9] 0.013 | [11] -0.527 | [12] 0.007 | [13] -0.071 | [14] -0.126 | [15] -0.328 | [16] 0 | [17] -0.12 | [18] 0.018 | [19] -0.031 | [20] 0.14

LRIF1 (UniProt Q5T3J3)
Sequence of UniProt Q5T3J3 (Q5T3J3 whole entry, looked up): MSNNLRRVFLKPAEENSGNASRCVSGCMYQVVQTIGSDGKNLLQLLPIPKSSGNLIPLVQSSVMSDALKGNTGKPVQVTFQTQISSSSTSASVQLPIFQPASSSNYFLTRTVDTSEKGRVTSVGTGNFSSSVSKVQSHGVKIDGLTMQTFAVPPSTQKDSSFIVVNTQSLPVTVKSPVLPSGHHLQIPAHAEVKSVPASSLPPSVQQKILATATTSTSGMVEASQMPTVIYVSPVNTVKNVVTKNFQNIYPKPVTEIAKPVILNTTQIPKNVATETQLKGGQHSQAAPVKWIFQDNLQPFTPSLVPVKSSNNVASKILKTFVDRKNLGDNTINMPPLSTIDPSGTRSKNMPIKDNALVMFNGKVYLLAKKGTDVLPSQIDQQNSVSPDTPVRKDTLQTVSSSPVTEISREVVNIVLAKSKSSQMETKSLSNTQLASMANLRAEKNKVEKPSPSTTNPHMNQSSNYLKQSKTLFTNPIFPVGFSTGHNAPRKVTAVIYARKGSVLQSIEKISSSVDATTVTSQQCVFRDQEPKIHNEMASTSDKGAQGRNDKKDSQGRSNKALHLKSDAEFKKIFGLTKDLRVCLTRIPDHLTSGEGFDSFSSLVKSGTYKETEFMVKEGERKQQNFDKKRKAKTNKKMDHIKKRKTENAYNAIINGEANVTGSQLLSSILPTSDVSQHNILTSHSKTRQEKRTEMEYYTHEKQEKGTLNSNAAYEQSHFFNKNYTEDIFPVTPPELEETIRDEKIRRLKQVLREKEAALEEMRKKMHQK
inactive: [1] 0.213 | [2] -0.005 | [4] -0.009 | [5] 0.042 | [6] 0.006 | [7] 0.105 | [8] 0.044 | [9] 0.046 | [10] 0.001 | [11] -0.018 | [12] 0.075 | [13] -0.035 | [14] 0.002 | [15] 0.126 | [16] 0.049 | [17] 0.052 | [18] -0.03 | [19] 0.234 | [20] -0.039

MINDY1 isoform 3 (UniProt Q8N5J2)
inactive: [1] -0.049 | [2] -0.26 | [3] -0.201 | [4] 0.059 | [5] -0.041 | [6] -0.106 | [9] 0.076 | [10] 0.074 | [12] 0.093 | [13] -0.031 | [14] 0.021 | [15] -0.054 | [16] 0.03 | [17] -0.053 | [18] 0.001 | [19] 0.103 | [20] 0.134

MANEA (UniProt Q5SRI9)
Sequence of UniProt Q5SRI9 (Q5SRI9 whole entry, looked up): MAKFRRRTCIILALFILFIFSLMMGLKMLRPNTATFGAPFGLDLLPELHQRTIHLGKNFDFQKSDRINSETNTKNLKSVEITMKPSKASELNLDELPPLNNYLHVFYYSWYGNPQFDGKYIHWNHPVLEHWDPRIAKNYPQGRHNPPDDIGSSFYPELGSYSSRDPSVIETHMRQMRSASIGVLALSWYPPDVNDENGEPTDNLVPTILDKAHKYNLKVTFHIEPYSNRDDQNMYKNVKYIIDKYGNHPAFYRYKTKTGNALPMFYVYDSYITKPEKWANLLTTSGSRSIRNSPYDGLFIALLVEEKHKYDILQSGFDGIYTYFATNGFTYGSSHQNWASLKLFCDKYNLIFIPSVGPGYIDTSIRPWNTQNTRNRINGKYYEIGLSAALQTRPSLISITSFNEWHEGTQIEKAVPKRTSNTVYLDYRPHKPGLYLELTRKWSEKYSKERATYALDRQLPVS
active: [7] -0.627
inactive: [1] 0.035 | [2] -0.019 | [3] -0.071 | [4] -0.001 | [5] -0.084 | [6] 0.005 | [8] 0.254 | [9] -0.059 | [10] -0.019 | [11] -0.078 | [12] -0.08 | [13] -0.016 | [14] 0.062 | [15] -0.09 | [16] 0.028 | [17] -0.07 | [19] 0.041

LRRC40 (UniProt Q9H9A6)
inactive: [1] 0.004 | [2] 0.015 | [3] 0.034 | [4] -0.024 | [5] -0.011 | [6] 0.018 | [7] 0.052 | [8] -0.052 | [9] 0 | [10] 0.021 | [11] -0.009 | [12] -0.089 | [13] 0.019 | [14] 0.013 | [15] -0.012 | [16] 0.021 | [17] -0.038 | [18] 0.031 | [19] -0.008 | [20] 0.001
